Assay outcomes deposited in PubChem by National Center for Advancing Translational Sciences (NCATS).
In the library only some 17% were active in any assay of this set; here they are far more common.
HepG2 viability – HepG2 cytotoxicity, counter-screen for TGF-b inhibitors; HepG2 CAGA-GFP viability, ATP luminescence, 18 h; Potency, µM (highest dose often 46.1 µM), actives largely listed as cytotoxic; hit rate 0.76% among 410,000
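HepG2 CAGA-GFP cells (1000/well, DMEM with 1% FBS) received compound, then TGF-beta at 500 pg/mL final, and were incubated 18 hours at 37 degrees C. Viability was read by CellTiter-Glo luminescence. Media-only wells were set as complete cell-killing and DMSO as no toxicity.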
TDP1 cell noCPT – qHTS for Inhibitors of human tyrosyl-DNA phosphodiesterase 1 (TDP1): qHTS in cells in absence of CPT; Potency, µM (titrated, usually from 46.2 µM), usual class: inhibitors; hit rate 15% among 420,000; AID 686978, 2013; DT40 Tdp1-/- hTDP1 cells, no CPT, ATP luminescence, 48 h; note: nearly all actives have a fitted effect of over 55% in size
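Seeded 400 DT40-hTDP1 cells/well (vehicle DMSO, no 20 nM CPT); pinned compounds; ≥48 hr at 37 °C; CellTiter-Glo luminescence as viability measure.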
HT1080NT lethal – kills 2HG-producing HT-1080-NT fibrosarcoma cells. HT-1080-NT fibrosarcoma viability, CellTiter-Glo ATP luminescence, 48 h. Potency, µM (top dose mostly 46.1 µM), actives largely listed as cytotoxic. hit rate 1.6% among 360,000;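 note: NT is the 2HG producing partner of a matched IDH1 knockdown line; nearly all actives have a fitted effect of over 55% in size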
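Read-out is CellTiter-Glo luminescence after 10 minutes at room temperature, following 48 hours' compound treatment of HT-1080-NT cells (750 cells/well, RPMI, 5% FBS, 37 degrees C).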
HT1080 IDH1KD tx – HT-1080 IDH1 knockdown cell toxicity (counter line); HT-1080 IDH1 knockdown viability, ATP luminescence, 48 h; Potency, µM (titrated, usually from 46.1 µM), most hits filed as cytotoxic; hit rate 2% among 360,000; AID 686971
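% activity derives from luminescence (CellTiter-Glo), normalised to DMSO and no-cell wells. HT-1080-IDH1KD cells, 750/well, had 48 h compound exposure at 37 °C.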
TGFb inhibitor – inhibitors of TGF-b signaling. HepG2 CAGA-GFP TGF-b/SMAD3 reporter, GFP fluorescence, 18 h; TGF-beta stimulated, 500 pg/mL final. Potency, µM (titrated, usually from 46.1 µM), hits mostly inhibitors. hit rate 1.2% among 410,000. AID 588855; note: nearly all actives have a fitted effect of over 65% in size
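First, reporter cells (HEPG2 CAGA-GFP) rested 2 h at 37 degrees C. Next, compounds were pinned in and TGF-beta added to 500 pg/mL final. After 18 h, GFP was imaged per cell and summed per well.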
TDP1 cell CPT – growth inhibition of DT40 Tdp1-/-;hTDP1 cells with camptothecin (screen for TDP1 inhibitors); chicken DT40 Tdp1-/-;hTDP1 cells + 20 nM CPT, ATP luminescence, 48 h; Potency, µM (top dose mostly 46.2 µM), most hits filed as inhibitors; hit rate 12% among 420,000; note: nearly all actives have a fitted effect of over 55% in size
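Chicken DT40 Tdp1-/- cells stably complemented with human TDP1 were seeded at 400 cells/well in medium containing 20 nM camptothecin, exposed to pin-transferred compounds, and grown at 37 °C for at least 48 hr. Viability was read as ATP luminescence.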
Hits are given with their value; – = inactive; ? = inconclusive; · = not tested or not shown; [ ] = remark or other dose. Calls come from the whole dose curve; as a rule, active = well fitted curve in the direction sought with a large enough effect; inconclusive = small, poorly fitted or top-dose-only effect, or another doubt; inactive = no such curve, though single readings can be large; an effect the other way counts as inactive or inconclusive.

SMILES	HepG2 viability	TDP1 cell noCPT	HT1080NT lethal	HT1080 IDH1KD tx	TGFb inhibitor	TDP1 cell CPT
COc1nccnc1NS(=O)(=O)c1ccc(N=Cc2c(C)[nH]n(-c3ccccc3)c2=O)cc1	–	?	–	–	–	–
CCc1nc2ccc(C(=O)NCCN3CCOCC3)cn2c1N(C=O)Cc1ccc(OC)cc1	–	–	–	–	–	–
O=C(c1ccco1)N1CCN(C(c2cccs2)c2nnnn2C2CCCC2)CC1 (configuration not stated)	–	?	–	–	–	–
CCN1CCN(S(=O)(=O)c2ccc(Cl)c(C(=O)Nc3ccccc3N3CCCC3)c2)CC1	–	?	–	–	–	?
O=C(Cn1nc(CNc2ccc(Br)cc2)[n+]2c1CCCCC2)c1ccc([N+](=O)[O-])cc1	–	11.6µM	?	?	–	6.51µM
CCc1ccc(C(=O)Nc2cc3c(cc2Cl)OCCCO3)cc1	–	?	–	–	–	?
CCOc1ccc(NC(=O)COC(=O)c2cc(S(=O)(=O)N3CCCC3)ccc2C)cc1	–	?	–[9.24 µM]	–	?	21µM
Cc1nc2cccnc2n1-c1cccc(C(=O)NCCc2ccc(Cl)cc2)c1	–	18µM	·	·	–	?
COc1ccc(N=Nc2cc(OC)c(N)cc2OC)cc1	–	?	–	–	–	–
CCc1cc(C(=O)NCC(c2ccco2)N2CCCCC2)sc1C (configuration not stated)	–	14.6µM	–	–	–	?
O=C1c2ccccc2C(=O)N1c1ccc(S(=O)(=O)N2CCOCC2)cc1	–	–	·	·	–	–
COc1ccc(/C=N/NC(=O)c2cccc3ccccc23)c(OC)c1OC	–	?	?	16.4µM	–	?
COc1ccc(N(C)S(=O)(=O)c2cccc(C(=O)Nc3cccc(C(=O)NC4CC4)c3)c2)cc1	–	16µM	–	–	–	15µM
CC(=O)Nc1ccc(SCCCC(=O)c2ccccc2)cc1	–	–	–	–	–	?
Cc1cc(C)cc(C(O)c2ncc(-c3ccccc3)[nH]2)c1 (configuration not stated)	–	–	–	–	–	–
COc1ccc(Nc2ncnc3c2cnn3-c2ccccc2)cc1OC	–	–	–	–	–	?
Cc1cc(C)c(Cn2c3ccccc3c3cnn(CC(=O)N4CCCCCC4)c(=O)c32)c(C)c1	–	23.1µM	·	·	–	23.1µM
CC(C)CCNC(=O)C(c1ccncc1)N(Cc1cccs1)C(=O)Cn1nnc(-c2ccc(F)cc2)n1 (configuration not stated)	–	?	–	–	–	9.2µM
COc1ccc(S(=O)(=O)N2CCCCCC2)cc1NC(=O)Cc1ccccc1	–	–	–	–	–	–
COc1cccc(/C=C2/Sc3ccc(C(=O)NCCN4CCCC4)cc3NC2=O)c1	14µM	?	–	–	?	16µM
O=C(NC1CCCCC1)NC1CCCCC1	·	–	·	·	·	–
OCCN1CCN(c2nc(-c3ccccc3)nc3c2oc2ccccc23)CC1	–	16µM	23µM	?	–	?
O=C(Cn1ncc2c3ccccc3n(Cc3cccc(Cl)c3)c2c1=O)N1CCCCCC1	–	20.6µM	·	·	–	18.4µM
O=C(Nc1ccccc1)c1cn(-c2ccccc2)nc1-c1ccccc1	–	16µM	·	·	–	?
COc1ccc(-c2cc(C)no2)cc1S(=O)(=O)N1CCc2ccccc21	–	?	·	·	–	?
SMILES	HepG2 viability	TDP1 cell noCPT	HT1080NT lethal	HT1080 IDH1KD tx	TGFb inhibitor	TDP1 cell CPT
Cc1cc(Br)ccc1NC(=O)CSc1c2c(nc3ccccc13)CCC2	–	12µM	·	·	?	15µM
CCCN1CCc2c(sc3nc(SC)n(-c4ccccc4)c(=O)c23)C1	–	5.8µM	–	–	–	6.51µM
COc1ccc(-c2nnc3ccc(SC(C)C)nn23)cc1OC	–	13µM	·	·	?	10µM
CN(C)CCNC(=O)c1ccc2c(c1)N(Cc1ccc(F)cc1)CCS2	–	16.4µM	–	–	–	25.9µM
CCn1cc(C(=O)NCC(OC)OC)c(=O)c2cc(S(=O)(=O)N3CCC(C)CC3)ccc21	–	10µM	–	–	–	?
CCOc1ccccc1NC(=O)CSc1nc2ccccc2c2nc(CCn3cncc3C)nn12	–	23µM	·	·	?	?
Cc1ccccc1NC(=O)CSc1nc2cc3c(cc2cc1C)CCC3	–	3.7µM	?	?	–	4.6µM
CC(=O)OCC(=O)Nc1ccc(Br)c(C)c1	–	–	–	–	16µM	–
COc1cccc(-c2csc(N3CCN(CC(=O)NNC(=O)c4ccc(Br)cc4)CC3)n2)c1	–	16µM	?	?	–	?
CN(C)c1ccc(/C=C/c2ccc3cc(N)ccc3n2)cc1	–	3.16µM	·	·	–	7.08µM
Cc1cccc(-c2nc3c4ccccc4n(CC(=O)Nc4cccc(F)c4)c(=O)n3n2)c1	–	?	·	·	?	?
COc1ccc(CN2C(=O)C(CC(=O)NC3CCCCC3)CC(C(=O)N(C)C)=C2C)cc1 (configuration not stated)	–	–	–	–	–	?
Cc1noc(-c2ccc(-c3noc(-c4ccc([N+](=O)[O-])c(C)c4)n3)cc2)n1	–	–	·	·	–	–
O=C(Cn1cc(C(=O)c2ccco2)c2ccccc21)Nc1ccc(Br)cc1	–	?	·	·	?	?
COc1cc(NC(=O)Cn2c(=O)ccc3cc(S(=O)(=O)N4CCCC4)ccc32)cc(OC)c1	–	15µM	·	·	–	?
COc1ccc(CCNC(=O)Nc2nc(CN)cs2)cc1OC	–	–	–	–	–	?
CCCCOc1ccc(C(=O)NCCc2sc(-c3cccc(F)c3)nc2C)cc1	–	?	·	·	–	?
O=C(Nc1ccccc1C(F)(F)F)N1CCC(CN2CCc3ccccc3C2)CC1	–	?	·	·	–	?
